# From PubChem BioAssay AID1347074 (Center for Chemical Genomics, University of Michigan, 2019)
# In all, about 47,000 compounds went through this assay and about 2,800 (6%) were called active. Many of the other results were omitted from the sample, so actives are more common in it than they were. A number with no mark means an inactive call. No stated cut-off is given here; in the data, active means z-score above about 3 (passing the limit was not always enough); inactive means the rest.
# Molecular target: Endoribonuclease Dicer (Homo sapiens) (UniProt Q9UPY3)
# Sequence (Q9UPY3 whole entry, looked up): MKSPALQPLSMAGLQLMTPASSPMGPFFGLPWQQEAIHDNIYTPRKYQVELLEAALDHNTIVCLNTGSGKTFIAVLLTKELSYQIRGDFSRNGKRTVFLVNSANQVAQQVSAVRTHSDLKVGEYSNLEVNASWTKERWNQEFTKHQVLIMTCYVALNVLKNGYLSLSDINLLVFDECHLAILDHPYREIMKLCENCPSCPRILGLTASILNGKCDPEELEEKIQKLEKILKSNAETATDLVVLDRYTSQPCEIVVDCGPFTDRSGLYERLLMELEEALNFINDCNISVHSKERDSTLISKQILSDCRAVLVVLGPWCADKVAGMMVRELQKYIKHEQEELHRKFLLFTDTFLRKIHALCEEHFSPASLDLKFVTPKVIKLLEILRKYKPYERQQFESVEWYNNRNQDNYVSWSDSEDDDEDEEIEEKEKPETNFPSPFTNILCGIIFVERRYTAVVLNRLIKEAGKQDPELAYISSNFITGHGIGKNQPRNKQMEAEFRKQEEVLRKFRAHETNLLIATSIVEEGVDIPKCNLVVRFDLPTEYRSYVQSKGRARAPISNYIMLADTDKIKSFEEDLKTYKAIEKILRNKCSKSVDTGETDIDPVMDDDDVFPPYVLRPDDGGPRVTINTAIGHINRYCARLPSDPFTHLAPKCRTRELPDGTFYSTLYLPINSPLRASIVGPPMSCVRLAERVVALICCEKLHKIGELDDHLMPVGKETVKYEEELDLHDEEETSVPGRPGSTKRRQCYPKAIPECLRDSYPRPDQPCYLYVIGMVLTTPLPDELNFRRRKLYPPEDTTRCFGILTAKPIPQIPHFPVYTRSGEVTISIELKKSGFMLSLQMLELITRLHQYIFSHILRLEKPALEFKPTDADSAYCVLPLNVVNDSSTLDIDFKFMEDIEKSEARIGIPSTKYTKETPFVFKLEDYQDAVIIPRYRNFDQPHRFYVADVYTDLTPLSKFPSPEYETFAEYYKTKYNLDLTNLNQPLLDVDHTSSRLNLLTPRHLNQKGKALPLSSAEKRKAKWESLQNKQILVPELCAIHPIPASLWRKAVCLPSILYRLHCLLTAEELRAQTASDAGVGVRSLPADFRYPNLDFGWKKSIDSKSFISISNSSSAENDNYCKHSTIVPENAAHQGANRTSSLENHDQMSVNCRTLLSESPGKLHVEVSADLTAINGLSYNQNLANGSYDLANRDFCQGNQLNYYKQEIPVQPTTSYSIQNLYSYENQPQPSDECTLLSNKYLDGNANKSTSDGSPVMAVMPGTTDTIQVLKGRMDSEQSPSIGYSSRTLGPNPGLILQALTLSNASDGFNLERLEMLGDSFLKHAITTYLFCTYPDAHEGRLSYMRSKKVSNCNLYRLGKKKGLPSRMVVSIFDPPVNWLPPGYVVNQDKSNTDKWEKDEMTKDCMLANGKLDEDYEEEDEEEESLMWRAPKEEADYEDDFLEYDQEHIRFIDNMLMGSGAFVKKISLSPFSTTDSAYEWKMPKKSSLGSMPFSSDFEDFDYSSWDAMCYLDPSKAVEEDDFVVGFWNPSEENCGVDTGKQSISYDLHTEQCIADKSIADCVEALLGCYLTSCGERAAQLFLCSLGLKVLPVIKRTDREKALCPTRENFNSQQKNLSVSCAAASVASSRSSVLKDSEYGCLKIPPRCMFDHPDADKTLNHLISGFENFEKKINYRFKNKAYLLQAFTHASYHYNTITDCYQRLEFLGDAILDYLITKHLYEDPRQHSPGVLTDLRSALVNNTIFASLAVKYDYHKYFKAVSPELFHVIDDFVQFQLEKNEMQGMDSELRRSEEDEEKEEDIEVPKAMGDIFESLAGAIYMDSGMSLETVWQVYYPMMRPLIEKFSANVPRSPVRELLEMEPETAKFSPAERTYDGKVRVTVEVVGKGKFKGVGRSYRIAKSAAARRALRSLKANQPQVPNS
# Assay: inhibitors of Dicer pre-microRNA processing, primary screen, biochemical, cat-ELCCA, chemiluminescence (AID 1347074);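 further: plate controls were vehicle for no effect and no enzyme for full effect; higher signal means more uncleaved substrate so more Dicer inhibition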
# Conditions: cat-ELCCA pre-miR-21 Dicer processing, at 25 µM, hits give high values
row,Compound,z-score
1,O=C1c2oc3ccccc3c(=O)c2C(c2cccc(O)c2)N1Cc1ccccc1 (configuration not stated),0.58
2,Cc1[nH]nc2oc(=O)c([N+](=O)[O-])c(C)c12,-1.74
3,CC(=O)/C(=C\N=S(C)(=O)c1ccc(C)cc1)S(=O)(=O)c1ccc(Cl)cc1 (configuration not stated),-3.56
4,O=C1CC(Cc2ccc(Cl)cc2)C(=O)N1c1ccccc1 (configuration not stated),0.01
5,O=C(NC(=S)Nc1nc(-c2ccc(Cl)cc2)cs1)C1CC1,1.34
6,CCOc1cc(C)c(S(=O)(=O)NCc2ccccn2)cc1C,0.63
7,FC(F)(F)c1ccnc(NCCNc2nccc(C(F)(F)F)n2)c1,-0.42
8,COc1ccc(-c2cc(C(F)(F)F)nc(SCC(=O)NC3CC3)n2)cc1OC,-0.37
9,Cc1cc(C)c2c(c1)-c1cc(C)nn1C(c1ccc(O)cc1)N2 (configuration not stated),2.1
10,COC(=O)c1c(NC(=O)CCCOc2ccc(Cl)cc2)sc2c1CCCC2,4.01 (active)
11,Cn1c2c(c(=O)n(C)c1=O)C(C(=O)Nc1ccc(Cl)cc1)CC(=O)N2 (configuration not stated),1.36
12,c1ccc(Nc2ncnc3sc(-c4ccccc4)cc23)cc1,0.51
13,O=C1/C(=C/c2ccc3c(c2)OCO3)CCC/C1=C\c1ccc2c(c1)OCO2,-1.56
14,CC(C)Cn1c(Cn2c3ccccc3c3ccccc32)n[nH]c1=S,3.9 (active)
15,COc1ccc(-c2c(-c3ccccc3)oc3ncnc(N)c23)cc1,4.1 (active)
16,c1ccc(C2=Nc3cccc4cccc(c34)N2)cc1,-0.61
17,CCOc1nc(-c2ccc(C)cc2)ccc1-c1noc(C)n1,0.71
18,CCOC(=O)c1c(C)nn(-c2ncccc2[N+](=O)[O-])c1C,-0.17
19,Cc1onc(-c2c(Cl)cccc2Cl)c1C(=O)N=S(C)(C)=O,0.49
20,CC(C)Oc1ccccc1Oc1ccc([N+](=O)[O-])cn1,14.5 (active)
21,C#CC(CCN1CCCCC1)(OC)c1ccccc1 (configuration not stated),-0.6

row,Compound,z-score
1,CCc1ccc(C2c3c(oc4ccc(C)cc4c3=O)C(=O)N2c2nccs2)cc1 (configuration not stated),0.49
2,COCCCNc1nc(-c2ccccc2)cs1,1.18
3,CCc1c(C)nc2cc(-c3ccc(Br)cc3)[nH]n2c1=O,1.4
4,O=C(Nc1ccc2oc(-c3ccncc3)nc2c1)c1sc2ccccc2c1Cl,0.13
5,CCc1ccc(S(=O)(=O)Nc2cc(Cl)c3oc(=O)sc3c2)cc1,14.8 (active)
6,O=C1CC(c2ccccc2)N(c2ccc(OC(F)(F)F)cc2)C(=S)N1 (configuration not stated),-0.98
7,CCOCCOC(=O)C1=C(C)NC2=C(C(=O)CC(c3cccs3)C2)C1c1ccc(OC(C)=O)cc1 (configuration not stated),0.06
8,COC(=O)c1ccc(/C=C/c2nc3cc(C)c(C)cc3o2)cc1,-0.26
9,Cc1c(C#N)c(NC(=O)c2ccc(Cl)cc2)n(CC2CC2)c1C,0.46
10,COc1ccc(O)c(C2=NN3C(C2)c2cc(Cl)ccc2OC3c2cccnc2)c1 (configuration not stated),-1.34
11,O=C(CC1(O)C(=O)Nc2ccccc21)c1ccc(F)cc1 (configuration not stated),-0.42
12,CC(CC(=O)O)Oc1ccc(Cl)cc1[N+](=O)[O-] (configuration not stated),-0.09
13,COc1ccc(-c2cc(C(F)(F)F)nc(SCC(=O)NC3CCCC3)n2)cc1OC,1.64
14,CC(C)(C)c1cc(N/C=C/c2nnnn2-c2ccccc2)no1,-0.3
15,Cc1ccc(C(=O)CC2(O)C(=O)N(CN3CCCCC3)c3ccc(Br)cc32)cc1 (configuration not stated),0.51
16,Cc1cc(NC(=O)CC(CC(=O)O)c2ccccc2)n(C)n1 (configuration not stated),-1.02
17,CCCCC#Cc1cncc(C(=O)O)c1,0.66
18,CCCCC(=O)N(c1ccc2oc(=O)sc2c1)S(=O)(=O)c1ccc(F)cc1,3.38 (active)
19,O=C(O)C1C2C=CC(C2)C1C(=O)N1CCN(CCO)CC1 (configuration not stated),3.56 (active)
20,COc1ccc(/C=C/c2noc(-c3ccccc3O)n2)cc1OC,0.89
21,O=C(O)Cc1ccc(-c2ccccc2)cc1,-0.37

row,Compound,z-score
1,Clc1ccc(-c2csc(N/N=C\c3ccn[nH]3)n2)cc1,0.61
2,CCCCN(CC)c1ncnc2ccc(C)cc12,3.53 (active)
3,c1coc(CNc2ncnc3ccccc23)c1,-1.16
4,CC(C)Oc1ccc(C2N3CC4(C)CN2CC(C)(C3)C4)cc1 (configuration not stated),2.35
5,COc1ccc2[nH]cc(CCC(=O)O)c2c1,2.43
6,Cc1nc2ccccc2n1CCOc1ccc(Cl)cc1,0.74
7,Nc1cc(=O)[nH]c(SCC(=O)Nc2ccccc2F)n1,1.47
8,COc1cc(OC)cc(-c2nc3n(n2)C(c2ccc(OC)c(OC)c2)C2=C(CC(C)(C)CC2=O)N3)c1 (configuration not stated),0.99
9,O=C1c2cccc3cc(Br)cc(c23)C(=O)N1CCO,2.14
10,O=C(c1cccs1)N1CCN(Cc2ccc3c(c2)OCO3)CC1,0.63
11,COC(=O)C1=C(C)NC2=C(C(=O)CC(C)(C)C2)C1c1cc(Cl)c(O)c(OC)c1 (configuration not stated),3.12
12,NC(=O)CN1C(=O)C(O)(CC(=O)c2ccc3c(c2)CCCC3)c2ccccc21 (configuration not stated),-1.03
13,COc1ccc(-c2cc(C(F)(F)F)n3ncnc3n2)cc1OC,4.99 (active)
14,Cn1c(-c2ccccc2)cnc1NCc1c(F)cccc1Cl,2.86
15,C/C(=N\NC1=NCCCN1)c1ccc(Cl)cc1,-0.42
16,CC1=C(C(=O)OCc2ccccc2)C(c2ccc3c(c2)OCO3)C2=C(CC(c3cccs3)CC2=O)N1 (configuration not stated),3.65 (active)
17,CCCCCCC#Cc1cncc(-c2nnc(SCC(=O)Nc3ccccc3)n2C)c1,0.64
18,CC(C)(C)NC(=O)NCCCN1CCOCC1,0.22
19,NC(=S)N/N=C/c1ccc(Cl)c(Cl)c1,-1.14
20,CC(=O)Oc1cc2c(C(=O)N3CCN(c4ccccc4)CC3)c(C)oc2c2ccccc12,3.08 (active)
